ATXN viability: viability counter-screen for ATXN expression inhibitors; S2 cells (HEK-293 line with an ATXN2-luciferase reporter) viability, CellTiter-Fluor protease fluorescence, 24 h; Potency, µM (titrated, usually from 56.7 µM), most hits filed as cytotoxic; 0.49% of 400,000 active; further: nearly all actives have a fitted effect of over 40% in size
HT1080-NT tox: kills 2HG-producing HT-1080-NT fibrosarcoma cells | AID 686970 | Potency, µM (top dose mostly 46.1 µM), for inactives: at the highest dose activity, negative = less viability, hits mostly cytotoxic | 1.6% of 360,000 active | HT-1080-NT fibrosarcoma viability, CellTiter-Glo ATP luminescence, 48 h;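 further: NT is the 2HG producing partner of a matched IDH1 knockdown line; 0% = DMSO-treated cells and -100% = media-only wells without cells; nearly all actives have a fitted effect of over 55% in size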
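Read-out is CellTiter-Glo luminescence after 10 minutes at room temperature, following 48 hours' compound treatment of HT-1080-NT cells (750 cells/well, RPMI, 5% FBS, 37 degrees C).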
HT1080 IDH1KD tx: toxicity to HT-1080 IDH1 knockdown cells (counter line); 2% of 360,000 active; Potency, µM (doses to about 46.1 µM), for inactives: at the top dose activity, negative = toxicity, actives largely listed as cytotoxic; HT-1080 IDH1 knockdown viability, ATP luminescence, 48 h; AID 686971;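 further: 0% = DMSO wells and -100% = cell-free medium wells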
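Using the IDH1-knockdown HT-1080 line run in the same batch and compound series as the NT line, viability after 48 h at 37 °C was determined by CellTiter-Glo luminescence and expressed as % activity.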
ATXN2 expr inh: reduces ATXN2 reporter expression in HEK-293 cells; HEK-293 ATXN2-luciferase reporter, luminescence, 24 h; Potency, µM (titrated, usually from 57 µM), inactives show at the highest dose activity change, negative = inhibition, actives largely listed as inhibitors; 0.72% of 360,000 active; further: on the % scale 0 is the no-effect control and ±100 the full control effect; nearly all actives have a fitted effect of over 55% in size
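ATXN2-luciferase reporter cells (luciferase flanked by upstream and downstream ATXN2 gene portions) were treated 24 h at 37 °C with compounds at up to 57 uM. SteadyGlo luminescence gave expression; GF-AFC fluorescence gave viability.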
KB-3-1 tox: KB-3-1 parental cell cytotoxicity. KB-3-1 viability, CellTiter-Glo ATP luminescence, 72 h. Potency, µM (doses to about 46.1 µM), hits mostly cytotoxic. 1.4% of 400,000 active; further: on the % scale 0 is the no-effect control and ±100 the full control effect; nearly all actives have a fitted effect of over 60% in size
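Using CellTiter-Glo luminescence, growth of non-resistant KB-3-1 adenocarcinoma cells is assessed 72 h after pin-tool compound addition at 37 °C. Normalized responses across the concentration series yield fitted curves.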
KB-V1 MDR tox: KB-V1 MDR subline cytotoxicity. KB-V1 MDR cells viability, CellTiter-Glo, 72 h. Potency, µM (series often up to 46.1 µM), hits mostly cytotoxic. 3.4% of 400,000 active. AID 1347076; further: on the % scale 0 is the no-effect control and ±100 the full control effect; nearly all actives have a fitted effect of over 60% in size
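In this primary screen, KB-V1 cells overexpressing P-gp are incubated with library compounds (lowest to highest concentration) for 72 h at 37 degrees C before a luminescent ATP viability read.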
* = called active by the depositor; i = inactive; u = inconclusive; x = no result shown; [ ] = another dose, or the depositor's remark. Hits are enriched below; roughly 6.2% of the tested compounds scored in any of these assays. The call rests on the fitted dose curve; in most records, active means well fitted curve in the direction sought with a large enough effect; inconclusive means small, poorly fitted or top-dose-only effect, or another doubt; inactive means no such curve, though single readings can be large; an effect the other way counts as inactive or inconclusive. Potency means the concentration at half of the fitted maximal effect.

SMILES	ATXN viability	HT1080-NT tox	HT1080 IDH1KD tx	ATXN2 expr inh	KB-3-1 tox	KB-V1 MDR tox
S=C(c1cn(CCOc2ccccc2)c2ccccc12)N1CCCC1	i	u	u	-18.4%	u	u
CN(C)c1cccc(N2CCN(c3nn4c(=O)c5ccccc5nc4s3)CC2)c1	x	x	x	x	i	i
Cc1nn2c(CN(C(=O)CN3CCOCC3)c3ccccc3)nnc2c2ccccc12	i	22.8%	20.5%	6.8%	i	i
Cc1ccc(S(=O)(=O)N2CCCOC2CNC(=O)C(=O)NCCN2CCOCC2)cc1 (centres undefined)	i	-2.5%	-5.3%	-3.2%	i	i
COc1ccc(C2=CC(c3ccc(OC)c(OC)c3)n3nnnc3N2)c(OC)c1 (centres undefined)	x	0.7%	-3.4%	76.0%	i	i
CC(c1ccccc1)N1C(=O)/C(=C/c2ccncc2)SC1=S (centres undefined)	22.4µM*	u	u	x	u	u
O=C1CCCC2=C1C1(CCCC1)N=C(Nc1nc3ccccc3n1Cc1ccccc1)N2	x	x	x	x	i	i
Cc1ccc(-c2nc(SCC(=O)N3CCc4ccccc43)c3c(=O)n(C)c(=O)n(C)c3n2)cc1	i	x	x	-11.4%	i	i
COc1cccc(C2(CC(=O)N3CCCOc4c(cccc4OC)C3)CC(=O)N(C)C2=O)c1 (centres undefined)	i	x	x	x	x	x
Cc1cc(O)c(C)c(O)c1/C=N/NC(=O)c1cccnc1	i	u	u	11.2µM*	u	i
O=C(C[n+]1ccccc1Cl)c1ccc2ccccc2c1	x	x	x	x	i	i
O=C(CN1C(=O)/C(=C\c2ccc(F)cc2)Oc2ccccc21)N1CCN(c2ccccn2)CC1	i	4.4%	0.6%	-16.9%	i	7.31µM*
Cc1ccccc1-n1c(SCC(=O)NCC2CCCO2)nnc1-c1ccncc1 (centres undefined)	i	3.2%	14.1%	5.8%	i	i
Cc1ccc2nc(NNC(=O)c3ccc(S(=O)(=O)N4CCc5ccccc5C4)cc3)sc2c1	i	u	4.61µM*	u	u	i
CNC(=S)N/N=C/c1cn(Cc2ccc(F)cc2)c2ccccc12	u	-27.2%	-28.2%	-23.3%	u	14.6µM*
Cn1c(C2CCC2)nc2cc(C(=O)N3CCOc4ccccc4C3)cc(NC(=O)C3CCCO3)c21 (centres undefined)	i	x	x	x	x	x
CCc1ccc(CNC(=O)CN2C(=O)c3cccnc3Oc3ccc(C)cc32)cc1	x	x	x	x	i	i
CC1CN(c2nn3c(=O)c4ccccc4nc3c3ccccc23)CC(C)O1 (centres undefined)	i	-3.8%	-0.3%	-21.3%	u	20.6µM*
Cn1nnc2c[n+](CC(=O)c3ccc4ccccc4c3)cc(Br)c21	u	u	20.6µM*	u	u	i
COc1cccc(-c2cnc3c(NC=O)cc(-c4cccc(C(=O)N(C)C)c4)cn23)c1	i	-20.9%	u	0.0%	i	23.1µM*
COc1ccc(CNc2ccncc2)c(OC)c1OC	i	-16.6%	-8.9%	16.6%[2.22 µM]	i	i
S=C(NCCc1ccccn1)Nc1ccc(Cl)c(Cl)c1	i	16.4%	9.8%	4.2%	i	23.1µM*
CCOC(=O)c1c(-c2ccccc2)nc2cc(C)ccn12	i	-23.2%	u	53.8%	i	14.6µM*
COc1ccc(C(=O)C=Cc2ccc3c(c2)OCO3)cc1OC	u	-15.0%	-14.2%	x	u	u
O=C1CCSC2(C(=O)N(Cc3ccc(F)cc3)c3ccccc32)N1c1ccc(Cl)cc1 (centres undefined)	x	x	x	x	i	i
SMILES	ATXN viability	HT1080-NT tox	HT1080 IDH1KD tx	ATXN2 expr inh	KB-3-1 tox	KB-V1 MDR tox
COc1cc2ccccc2cc1C(=O)O	i	2.7%	9.4%	0.0%	i	i
COCCCN1C(=O)c2[nH]nc(-c3ccccc3O)c2C1c1cccc(Cl)c1 (centres undefined)	u	25.9µM*	u	-16.1%	8.2µM*	20.6µM*
COc1cc2c(cc1OC)C(c1ccc3c(c1)OCO3)C1=C(CC(C)(C)CC1=O)N2 (centres undefined)	u	3.5%	-0.8%	7.0%	i	0.731µM*
O=[N+]([O-])c1c(Nc2ccccc2O)ccc2nonc12	u	-1.6%	-10.0%	-15.9%	i	i
O=C(Nc1cccc(S(=O)(=O)Nc2ccccc2Cl)c1)c1ccc(Cl)nc1	i	-4.5%	-8.2%	-22.0%	5.17µM*	2.59µM*
CCOC(=O)c1ccc(NC(=O)CCc2c(C)nc3c(c(C)nn3C)c2C)cc1	i	x	x	-15.6%	i	i
O=C(CN1CCc2ccccc2C1)N1CCN(S(=O)(=O)c2ccccc2)CC1	i	2.0%	5.6%	-5.8%	i	u
CC(=O)OC[C@H]1O[C@@H](OC(C)=O)[C@H](OC(C)=O)[C@@H]1OC(C)=O	i	x	x	6.2%	x	x
CC(C)(C)c1ccc(O)c(/C=N\O)c1	i	-29.5%	-24.5%	34.4%	i	i
CCCCn1c(NCc2ccccn2)nc2ccccc21	i	-3.6%	u	20.3%	i	13µM*
CCCn1c(=O)[nH]c(=O)c2c1nc(-c1ccccc1OC(F)F)n2CCOC	i	1.6%	4.0%	0.2%	i	18.4µM*
O=C(N/N=C/c1cc([N+](=O)[O-])ccc1O)c1cccc2cc[nH]c12	u	u	9.2µM*	3.16µM*	u	i
CC(/C=C/c1ccccc1F)=N\NC(=O)c1cccc(F)c1	u	-19.3%	u	u	u	20.6µM*
CCc1ccc(C(=O)c2cn(CC(=O)Nc3ccc(F)cc3)c3cc4c(cc3c2=O)OCO4)cc1	i	x	x	-9.2%	u	i
COc1ccc(C(=O)CC(SCC(NC(C)=O)C(=O)O)c2ccc(Cl)cc2)cc1OC (centres undefined)	x	-0.3%	10.8%	x	i	13µM*
CCOC(=O)NC(=O)/C(C#N)=N\Nc1ccc(Cl)cc1	i	-0.9%	1.0%	-24.0%	i	i
Cc1ccc(NC(=O)c2ccc([N+](=O)[O-])o2)cc1S(=O)(=O)N1CCOCC1	i	u	6.51µM*	u	u	u
Cc1noc(C)c1COc1ccc(C(=O)N2CCC(C)CC2)cc1	i	1.2%	0.3%	-14.7%	i	23.1µM*
CCCCCC(=O)N1C[C@H](n2cc(-c3ccc(F)cc3)nn2)[C@@H](O)C[C@@H]1c1ccc(Cl)cc1	u	16.4µM*	u	u	u	u

Screens: PubChem BioAssay, National Center for Advancing Translational Sciences (NCATS)
